From PubChem BioAssay
This is a sample that favours compounds with a hit; in the whole collection about 3.2% have one here.
Rtt109 Vps75 = blocks Candida albicans Rtt109/Vps75 acetyltransferase activity | AID 540336 | actives 0.16% (n = 330,000) | inhibition, % at 34.9 µM | Q5AAJ8 | purified Rtt109/Vps75, ThioGlo CoA-SH fluorescence, 4 h;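 active = inhibition of at least 50% in every replicate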
Target sequence (Q5AAJ8 whole entry, looked up): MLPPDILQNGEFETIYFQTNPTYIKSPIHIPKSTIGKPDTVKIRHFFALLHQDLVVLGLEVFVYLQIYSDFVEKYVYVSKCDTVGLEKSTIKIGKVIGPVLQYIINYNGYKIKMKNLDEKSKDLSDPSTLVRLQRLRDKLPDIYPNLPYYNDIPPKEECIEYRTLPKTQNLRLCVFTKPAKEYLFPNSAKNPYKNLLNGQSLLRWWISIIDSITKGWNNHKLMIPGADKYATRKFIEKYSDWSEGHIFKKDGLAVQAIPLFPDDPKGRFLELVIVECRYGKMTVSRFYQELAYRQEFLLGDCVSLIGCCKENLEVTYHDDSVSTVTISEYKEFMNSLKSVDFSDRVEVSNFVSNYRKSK
dFosB act-1 = enhances mouse delta FosB homodimer DNA binding; actives 0.99% (n = 340,000); purified delta FosB, TAMRA-CDK5 oligo fluorescence polarization; percent of positive-control signal above neutral wells; P13346; activation, % at 25 µM;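 active = mean activation above about 17%, with every replicate also reaching it, limit read from the data, passing the limit was not always enough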
Target sequence (P13346 whole entry, looked up): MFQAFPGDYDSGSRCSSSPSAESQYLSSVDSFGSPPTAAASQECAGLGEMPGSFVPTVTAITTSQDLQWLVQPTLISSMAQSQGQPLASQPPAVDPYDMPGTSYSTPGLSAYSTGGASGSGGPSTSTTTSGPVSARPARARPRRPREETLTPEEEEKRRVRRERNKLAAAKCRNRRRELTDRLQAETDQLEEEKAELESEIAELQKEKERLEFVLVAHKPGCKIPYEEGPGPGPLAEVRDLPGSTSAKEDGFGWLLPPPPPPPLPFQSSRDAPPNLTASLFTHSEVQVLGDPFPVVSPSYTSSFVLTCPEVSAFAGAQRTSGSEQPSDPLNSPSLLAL
CDK5 inh = CDK5/p35 (human) kinase inhibition; Q00535+Q15078; actives 0.01% (n = 330,000); Recombinant CDK5/p35, ADP-Glo luminescence, 60 min; inhibition, % at 10 µM;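 active = highest replicate inhibition of at least 50% and at least 75% of replicates reaching 50%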;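 also: plate controls were DMSO neutral control for no effect and GW8510 at 10 µM for full effect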
SMARCA2 activ = increases SMARCA2 function in MMTV reporter cells | MG213 cells, MMTV-luciferase reporter, dexamethasone, overnight | actives 1% (n = 370,000) | AID 652017 | activation, % at 9.1 µM; in the data active = activation above about 7.8%;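 also: 0% = vehicle wells and 100% = reference activator wells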
esBAF inh = blocks esBAF chromatin remodeling in mouse ES cells. reporter increase, % at 12.5 µM. Bmi1-luciferase knock-in reporter, 24 h; 100% = twice the neutral-well signal. actives 2% (n = 350,000); in the data active = activation above about 40%;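 also: 0% = median of the plate's neutral control wells and 100% = double that signal; a rise in the Bmi1 reporter signal indicates esBAF inhibition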
Dyrk1A ADPGlo = blocks rat Dyrk1A kinase activity. ADP-Glo luminescence, NFATc1 peptide. inhibition, % at 12.5 µM. actives 0.43% (n = 310,000). AID 504441; in the data active = inhibition above about 50%;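 also: plate controls were vehicle with enzyme for no effect and no enzyme for full effect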
dFosB act-2 = activators of mouse delta FosB homodimer DNA binding. activation, % at 24.9 µM. purified delta FosB, TAMRA-CDK5 oligo fluorescence polarization; normalised: neutral wells 0, positive control 100. shares compounds with dFosB act-1. 2,400 tested, under 10 active;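 active = highest replicate activation at or above 34% and every replicate reaching that threshold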;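 also: higher polarization means more probe DNA bound by delta FosB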
Numbers without * were called inactive; ? = inconclusive; nt = no result shown.

SMILES	Rtt109 Vps75	dFosB act-1	CDK5 inh	SMARCA2 activ	esBAF inh	Dyrk1A ADPGlo	dFosB act-2
CCc1ccc(NC(=O)CN(c2ccc(OC)cc2)S(=O)(=O)c2c(C)nn(C)c2C)cc1	1.6	-8.1	-0.9	3.1	-1.6	-4.0	nt
C=CCOC(=O)c1ccc(N2CCN(c3ccccc3)CC2)nc1	nt	3.0	0.7	-1.4	26.1	-6.6	nt
Cc1ccc(C)c(Cn2c(=O)n(-c3ccc(CC(=O)NCc4ccco4)cc3)c(=O)c3sccc32)c1	0.0	30.4*	-1.1	-5.0	-3.3	0.4	-0.5
O=C(CSc1nc2c([nH]c3ccccc32)c(=O)n1-c1ccc(F)cc1)NCc1ccco1	-10.1	18.7*	-0.9	-1.3	-6.9	-3.4	1.5
Cc1nc(SCc2nc3ccc(Br)cc3[nH]2)c2oc3ccccc3c2n1	0.2	-2.7	-0.5	-0.4	-3.7	7.9	nt
CCCC#Cc1ccc2c(c1)O[C@H](CN(C)C(=O)NC(C)C)[C@@H](C)CN([C@H](C)CO)S2(=O)=O	nt	nt	nt	nt	3.5	nt	nt
Cn1c2ccccc2c2cc(C(=O)OCC(=O)N3CC(=O)Nc4ccccc43)sc21	-0.1	38.5*	-0.1	-2.7	18.5	-7.4	3.3
CC(C)C(=O)Nc1cccc(NC(=S)NC(=O)c2ccc(Cl)cc2)c1	-1.9	27.5*	-0.6	-3.4	33.9	2.0	0.6
O=c1cc2oc3cc(O)c(O)cc3c(-c3ccccc3O)c-2cc1O	-4.0	-112.3	0.9	nt	nt	-2.6	nt
COC(=O)CCC(=O)Nc1sc2c(c1C#N)CCCC2	-11.6	-4.0	0.9	3.0	-6.5	1.2	nt
COc1ccc(N(CC(=O)NC2CCS(=O)(=O)C2)S(=O)(=O)c2ccc(Cl)c(Cl)c2)cc1 (centres undefined)	12.0	43.2*	0.0	-1.4	-3.2	16.6	2.5
Clc1ccc(-c2ccnc(Oc3ccc4ccccc4c3)n2)cc1	-0.7	-2.1	-0.3	-0.4	-0.8	4.8	nt
Cc1csc(NC(=O)c2cc3c(C)nn(Cc4ccccc4Cl)c3s2)n1	7.1	45.7*	3.9	-3.9	7.3	0.3	6.6
CCC(=O)Nc1nc2ccc([N+](=O)[O-])cc2s1	-5.2	2.9	-1.7	-1.7	16.1	38.0	nt
O=C(C[C@@H]1CC[C@H]2[C@@H](COC[C@@H](O)CN2CC2CCCCC2)O1)NCc1ccc(F)cc1	nt	nt	nt	nt	-2.1	nt	nt
CCCCc1nc2cc(C(=O)NCc3ccccn3)ccc2o1	14.7	-5.3	-0.2	-2.7	-2.4	2.8	nt
C[C@@H]1CCCCO[C@@H](CN(C)CC2CCCCC2)[C@@H](C)CN([C@H](C)CO)C(=O)c2cc(NC(=O)Nc3ccc(F)cc3)ccc2O1	nt	nt	nt	nt	0.8	nt	nt
Cc1ccc2nc(C)cc(Nc3ccc([N+](=O)[O-])cc3)c2c1	-0.9	63.4*	0.3	7.8	nt	2.7	1.4
Cc1ccc(S(=O)(=O)Nc2ccc(NC(=O)Nc3ccc(F)cc3F)cc2)cc1	-0.8	20.2*	0.3	0.3	nt	-1.4	4.5
COCC(=O)Nc1ccc2c(c1)C(=O)N(C)[C@H]1CC[C@H](CC(=O)NCc3ccc(OC)cc3)O[C@@H]1CO2	nt	nt	nt	nt	-4.3	nt	nt
C[C@@H]1CN([C@@H](C)CO)C(=O)c2cc(-c3ccc(F)cc3)cnc2O[C@@H]1CN(C)Cc1ccc(F)cc1	nt	nt	nt	nt	5.9	nt	nt
CCOc1cc(/C=N/Nc2nc3ccccc3[nH]2)cc(Br)c1OCC(=O)N(C)C	8.2	22.2*	2.0	-3.0	13.2	2.7	1.8
C[C@H]1CN([C@@H](C)CO)C(=O)c2cccc(NS(=O)(=O)c3cn(C)cn3)c2O[C@H]1CN(C)Cc1ccncc1	nt	nt	nt	nt	-0.4	nt	nt
O=c1c(OC2OC(CO)C(O)C(O)C2OC2OC(CO)C(O)C(O)C2O)c(-c2ccc(O)cc2)oc2cc(O)cc(O)c12 (centres undefined)	11.5	-9.1	0.8	0.7	-3.2	23.4	nt
COc1ccc(/C=C/c2nc3ccccc3n2Cc2ccccc2OC)cc1	2.2	25.0*	1.6	1.8	nt	3.9	0.5
SMILES	Rtt109 Vps75	dFosB act-1	CDK5 inh	SMARCA2 activ	esBAF inh	Dyrk1A ADPGlo	dFosB act-2
COc1cccc(NC(=O)Nc2cc(NC(=O)Nc3cccc(OC)c3)c(C)nc2C)c1	1.1	18.3*	0.4	-4.4	nt	2.2	1.6
C/C(=N\Nc1cc(C)nc(NCc2ccccc2)n1)c1ccc([N+](=O)[O-])cc1	-4.0	29.7*	0.2	-4.3	nt	0.6	0.5
COc1cccc(NC(=O)N(C)C[C@@H]2OCc3ccccc3-c3ccccc3C(=O)N([C@@H](C)CO)C[C@@H]2C)c1	nt	nt	nt	nt	5.1	nt	nt
CCOC(=O)c1cnc(SCc2nc(N)nc(Nc3ccccc3)n2)nc1N	-6.9	34.5*	0.0	-0.9	3.9	-2.4	-0.9
O=C(Nc1ccc(C(F)(F)F)cc1)N[C@H]1C=C[C@H](CC(=O)N2CCCCC2)O[C@@H]1CO	nt	nt	nt	nt	-4.5	nt	nt
Cc1cc2oc(=O)cc(CN3CCN(Cc4ccccc4)CC3)c2cc1O	-8.4	1.7	-3.0	-2.9	-0.6	2.2	nt
COc1cc(S(=O)(=O)Nc2ccc(C)cc2)ccc1N=Cc1c(C)c(C#N)c(=O)n(C)c1O	-57.8	127.6*	0.1	2.4	nt	0.0	-2.5
O=C(NCc1ccc(F)cc1)c1cc(S(=O)(=O)N2CCCCC2)ccc1N1CCOCC1	1.0	-12.0	0.9	2.2	2.0	-7.4	nt
N#Cc1ccc(-c2ccc3c(c2)[C@@H]2[C@@H](CCN2C(=O)c2ccc(F)cc2)[C@@H](CO)N3)cc1	nt	nt	nt	nt	-8.8	nt	nt
COc1cccc(C(=O)Nc2ccc3c(c2)C(=O)N(C)[C@H]2CC[C@@H](CC(=O)NCc4ccccc4F)O[C@@H]2CO3)c1	nt	nt	nt	nt	2.3	nt	nt
N#C/C(=C/c1cn(-c2ccccc2)nc1-c1cccc(OCc2ccc(F)cc2)c1)C(=O)NCCCn1ccnc1	3.1	35.4*	0.3	-0.2	4.5	-1.3	-1.7
CCN(CC)c1nc(NN)nc(Nc2ccc(C)c(Cl)c2)n1	-3.9	41.6*	-0.6	-4.6	nt	-2.3	?
COc1ccc(NC(=O)CN(c2ccc(OC)cc2)S(=O)(=O)c2ccc(OC)c(OC)c2)cc1	-6.1	52.1*	-0.2	-2.3	-9.7	9.3	5.6
COC(=O)c1ccc(NC(=S)NC(=O)C2CCC2)cc1	22.4	0.5	-1.6	0.4	nt	1.7	nt
CCOC(=O)c1cnc(SCC(=O)Nc2ccc(N3CCOCC3)c(Cl)c2)nc1N	-6.1	-3.6	1.7	-2.4	-8.1	0.8	nt
COc1cccc(NC(=O)Nc2nnc(Cc3ccc(F)cc3)s2)c1	3.5	28.7*	0.7	1.2	-7.8	-2.0	-0.7
Cc1ccc(NC(=O)c2sc3ncn(CC(=O)N4CCN(c5ccccn5)CC4)c(=O)c3c2C)cc1Cl	-2.3	35.1*	0.3	0.9	6.2	-2.2	1.2
